Experimental findings from PMC7862700, “An all-to-all approach to the identification of sequence-specific readers for epigenetic DNA modifications on cytosine” are described below.

Holding throughout (assay): DAPPL (digital affinity profiling via proximity ligation, sequencing); 10 mM Tris-HCl pH 7.5, 50 mM NaCl, 1 mM DTT, 4% glycerol, room temperature, 30 min; GST-TFs on glutathione beads, 16-mer random dsDNA library, 0.1% formaldehyde crosslink after washing; high values mean tight binding
Holding throughout (conditions): protein: recombinant; tags: N-terminal GST; dsDNA, one strand shown

In one assay the target is T1, FEV (Homo sapiens, UniProt Q99581 1-238).
T1 sequence: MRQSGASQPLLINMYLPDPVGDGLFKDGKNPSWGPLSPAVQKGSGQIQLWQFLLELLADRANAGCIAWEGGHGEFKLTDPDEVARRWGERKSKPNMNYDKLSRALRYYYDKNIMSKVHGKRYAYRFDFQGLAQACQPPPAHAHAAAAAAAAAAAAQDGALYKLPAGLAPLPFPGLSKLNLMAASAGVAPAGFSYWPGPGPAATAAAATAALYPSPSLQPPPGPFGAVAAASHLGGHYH
The gist of the method: (§1)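 In yeast, human transcription factors were expressed with a GST fusion, then pulled down on glutathione beads and given DNA barcodes. Pooled with a tag-only sample, they were exposed to 200 nmole of a 16-mer random double-stranded DNA library (Tris/NaCl/DTT/glycerol buffer, room temperature, 30 min), washed, crosslinked with 0.1% formaldehyde, proximity-ligated using BsaI/T4 ligase for 1 h at 37 °C, PCR-amplified and read on an Illumina NextSeq500. Each hexamer's frequency of reads for a factor, divided by the matching frequency for the tag-only sample, gives the binding signal.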

In another assay the target is ETV5 (Homo sapiens, UniProt P41161 1-510). In a few lines: as §1
The next assay concerns the target T2, SPIC (Homo sapiens, UniProt Q8N5J4 1-248).
T2 sequence: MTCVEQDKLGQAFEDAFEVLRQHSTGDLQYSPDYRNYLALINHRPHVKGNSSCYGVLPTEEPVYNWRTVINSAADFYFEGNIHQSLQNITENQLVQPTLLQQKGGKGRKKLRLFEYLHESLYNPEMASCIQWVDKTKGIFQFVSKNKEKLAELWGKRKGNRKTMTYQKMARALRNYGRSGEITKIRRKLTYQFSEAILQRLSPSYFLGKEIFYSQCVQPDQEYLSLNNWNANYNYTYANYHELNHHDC
In a few lines: as §1

In another assay the target is ELF4 (Homo sapiens, UniProt Q99607 1-663). The gist of the method: as §1
The next assay deals with T3, ELK4 (Homo sapiens, UniProt P28324-2 1-405).
T3 sequence: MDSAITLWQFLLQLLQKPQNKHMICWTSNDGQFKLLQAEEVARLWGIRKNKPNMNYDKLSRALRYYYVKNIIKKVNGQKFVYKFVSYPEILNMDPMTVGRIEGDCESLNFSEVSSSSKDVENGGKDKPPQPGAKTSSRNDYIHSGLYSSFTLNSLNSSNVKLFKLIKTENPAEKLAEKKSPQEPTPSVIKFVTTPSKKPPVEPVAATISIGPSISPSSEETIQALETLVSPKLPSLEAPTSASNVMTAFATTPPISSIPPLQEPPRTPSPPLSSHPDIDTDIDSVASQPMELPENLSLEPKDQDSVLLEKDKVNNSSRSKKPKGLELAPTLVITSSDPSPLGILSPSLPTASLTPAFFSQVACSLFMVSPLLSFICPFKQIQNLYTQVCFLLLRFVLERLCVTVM
In a few lines: as §1

For the next assay, the target named is T4, ETV2 (Homo sapiens, UniProt O00321 1-342).
T4 sequence: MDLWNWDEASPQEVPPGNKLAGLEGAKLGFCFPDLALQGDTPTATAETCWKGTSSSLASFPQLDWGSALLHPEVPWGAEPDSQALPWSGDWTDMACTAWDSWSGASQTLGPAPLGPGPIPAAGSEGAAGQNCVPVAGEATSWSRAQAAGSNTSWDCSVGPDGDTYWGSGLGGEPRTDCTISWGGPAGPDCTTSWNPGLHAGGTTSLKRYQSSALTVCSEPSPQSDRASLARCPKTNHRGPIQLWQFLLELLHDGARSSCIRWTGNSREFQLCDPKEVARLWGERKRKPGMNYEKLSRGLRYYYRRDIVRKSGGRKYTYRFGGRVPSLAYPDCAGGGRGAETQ
In a few lines:
as §1

The target in the next assay is T5, ELF3 (Homo sapiens, UniProt P78545 1-371).
T5 sequence: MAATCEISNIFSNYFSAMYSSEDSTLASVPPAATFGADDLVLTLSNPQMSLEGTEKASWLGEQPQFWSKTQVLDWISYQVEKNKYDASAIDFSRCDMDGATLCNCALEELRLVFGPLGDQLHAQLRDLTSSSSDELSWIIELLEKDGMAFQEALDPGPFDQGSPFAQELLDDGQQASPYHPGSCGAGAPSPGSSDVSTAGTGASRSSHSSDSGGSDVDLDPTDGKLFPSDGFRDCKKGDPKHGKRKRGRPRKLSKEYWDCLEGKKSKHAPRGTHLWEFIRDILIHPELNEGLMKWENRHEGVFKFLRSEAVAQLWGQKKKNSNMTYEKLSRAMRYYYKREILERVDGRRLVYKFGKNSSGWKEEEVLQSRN
The gist of the method:
as §1

The next assay has as its target ETV1 (Homo sapiens, UniProt P50549 1-477). The gist of the method:
as §1

ELF4, sequence (Q99607 whole entry): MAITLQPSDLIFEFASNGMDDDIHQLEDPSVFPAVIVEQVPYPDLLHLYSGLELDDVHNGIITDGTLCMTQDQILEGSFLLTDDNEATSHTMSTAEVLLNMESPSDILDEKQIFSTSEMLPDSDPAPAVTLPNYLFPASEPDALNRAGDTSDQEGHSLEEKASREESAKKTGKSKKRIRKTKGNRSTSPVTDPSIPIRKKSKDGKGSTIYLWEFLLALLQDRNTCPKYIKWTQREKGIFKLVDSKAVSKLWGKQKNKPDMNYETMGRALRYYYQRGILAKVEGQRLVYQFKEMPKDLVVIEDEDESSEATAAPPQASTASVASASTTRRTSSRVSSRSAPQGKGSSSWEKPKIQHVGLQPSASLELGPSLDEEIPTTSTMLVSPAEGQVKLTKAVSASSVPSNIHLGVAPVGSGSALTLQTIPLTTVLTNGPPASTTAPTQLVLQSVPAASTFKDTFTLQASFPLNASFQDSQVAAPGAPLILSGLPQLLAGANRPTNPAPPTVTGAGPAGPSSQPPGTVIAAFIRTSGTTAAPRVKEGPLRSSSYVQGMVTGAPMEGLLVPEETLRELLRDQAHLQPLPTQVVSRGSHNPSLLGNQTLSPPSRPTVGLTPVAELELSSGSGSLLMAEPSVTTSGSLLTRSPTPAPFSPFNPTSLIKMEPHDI
ETV5, sequence (P41161 whole entry): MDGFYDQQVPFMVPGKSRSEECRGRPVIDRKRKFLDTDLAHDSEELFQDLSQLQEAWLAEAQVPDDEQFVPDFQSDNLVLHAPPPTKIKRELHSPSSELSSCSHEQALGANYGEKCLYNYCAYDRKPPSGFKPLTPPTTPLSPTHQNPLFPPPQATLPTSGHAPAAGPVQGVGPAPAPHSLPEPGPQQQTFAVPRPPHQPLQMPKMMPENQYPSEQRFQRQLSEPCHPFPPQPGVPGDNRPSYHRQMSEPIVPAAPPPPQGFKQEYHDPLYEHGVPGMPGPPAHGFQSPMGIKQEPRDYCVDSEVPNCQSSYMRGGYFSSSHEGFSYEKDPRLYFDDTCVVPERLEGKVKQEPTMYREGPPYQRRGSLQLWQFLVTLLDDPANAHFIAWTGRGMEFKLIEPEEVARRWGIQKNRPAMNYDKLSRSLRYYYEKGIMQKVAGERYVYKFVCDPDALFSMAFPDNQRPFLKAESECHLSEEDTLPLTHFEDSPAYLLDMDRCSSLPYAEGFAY
ETV1, sequence (P50549 whole entry): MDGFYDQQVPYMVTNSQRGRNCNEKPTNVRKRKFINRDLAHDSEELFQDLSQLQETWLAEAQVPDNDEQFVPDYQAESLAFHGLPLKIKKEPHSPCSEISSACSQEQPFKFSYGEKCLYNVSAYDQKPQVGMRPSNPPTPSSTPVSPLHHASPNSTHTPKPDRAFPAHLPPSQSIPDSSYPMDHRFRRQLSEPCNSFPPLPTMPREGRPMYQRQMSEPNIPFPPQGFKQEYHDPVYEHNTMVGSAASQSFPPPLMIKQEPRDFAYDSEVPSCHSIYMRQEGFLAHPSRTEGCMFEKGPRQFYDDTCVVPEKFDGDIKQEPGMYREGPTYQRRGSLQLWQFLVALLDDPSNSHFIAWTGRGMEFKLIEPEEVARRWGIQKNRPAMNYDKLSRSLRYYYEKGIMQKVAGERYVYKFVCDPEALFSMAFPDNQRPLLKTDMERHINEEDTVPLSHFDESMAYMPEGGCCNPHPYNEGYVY

Consider GGATGC, for which the binding signal with FEV is 1.29 fold enrichment (6-mer frequency, TF over GST control); with ETV5, 1.27 fold enrichment (6-mer frequency, TF over GST control); with SPIC, 1.2 fold enrichment (6-mer frequency, TF over GST control); with ELF4 it was 1.09 fold enrichment (6-mer frequency, TF over GST control); with ELK4 it was 1.13 fold enrichment (6-mer frequency, TF over GST control); with ETV2 it was 1.06 fold enrichment (6-mer frequency, TF over GST control). Besides, the binding signal in the assay with ELF3 is 1.13 fold enrichment (6-mer frequency, TF over GST control); with ETV1 it was 1.2 fold enrichment (6-mer frequency, TF over GST control).
Consider AAGTGG, for which the binding signal in the assay with FEV was 1.23 fold enrichment (6-mer frequency, TF over GST control); with ETV5, 1.17 fold enrichment (6-mer frequency, TF over GST control); in the assay with SPIC, 1.43 fold enrichment (6-mer frequency, TF over GST control); in the assay with ELF4, 1.12 fold enrichment (6-mer frequency, TF over GST control); in the assay with ELK4 it was 1.13 fold enrichment (6-mer frequency, TF over GST control); in the assay with ETV2 it was 1.02 fold enrichment (6-mer frequency, TF over GST control). Further, the binding signal in the assay with ELF3 is 1.19 fold enrichment (6-mer frequency, TF over GST control); with ETV1, 1.2 fold enrichment (6-mer frequency, TF over GST control).
For the sequence AAGTGT, the binding signal with FEV is 1.28 fold enrichment (6-mer frequency, TF over GST control); with ETV5, 1.33 fold enrichment (6-mer frequency, TF over GST control); in the assay with SPIC, 1.6 fold enrichment (6-mer frequency, TF over GST control); with ELF4 it was 1.3 fold enrichment (6-mer frequency, TF over GST control); in the assay with ELK4, 1.21 fold enrichment (6-mer frequency, TF over GST control); in the assay with ETV2, 1.37 fold enrichment (6-mer frequency, TF over GST control). For the same sequence, the binding signal is 1.43 fold enrichment (6-mer frequency, TF over GST control) with ELF3 and 1.39 fold enrichment (6-mer frequency, TF over GST control) with ETV1.
As for CCTTGT, the binding signal in the assay with FEV is 1.09 fold enrichment (6-mer frequency, TF over GST control); with ETV5, 1.32 fold enrichment (6-mer frequency, TF over GST control); with SPIC it was 1.11 fold enrichment (6-mer frequency, TF over GST control); with ELF4 it was 1.29 fold enrichment (6-mer frequency, TF over GST control); with ELK4, 1.37 fold enrichment (6-mer frequency, TF over GST control); with ETV2, 1.03 fold enrichment (6-mer frequency, TF over GST control). Besides, the binding signal was 1.08 fold enrichment (6-mer frequency, TF over GST control) in the assay with ELF3 and 1.26 fold enrichment (6-mer frequency, TF over GST control) with ETV1.
For the sequence CTGCGT, the binding signal in the assay with FEV is 1.07 fold enrichment (6-mer frequency, TF over GST control); with ETV5, 1.09 fold enrichment (6-mer frequency, TF over GST control); in the assay with SPIC, 1.31 fold enrichment (6-mer frequency, TF over GST control); with ELF4, 1.09 fold enrichment (6-mer frequency, TF over GST control); with ELK4, 1.3 fold enrichment (6-mer frequency, TF over GST control); with ETV2, 1.09 fold enrichment (6-mer frequency, TF over GST control). Further, the binding signal was 1.07 fold enrichment (6-mer frequency, TF over GST control) with ELF3 and 1.11 fold enrichment (6-mer frequency, TF over GST control) with ETV1.
In the case of GGTTTG, the binding signal was 1.12 fold enrichment (6-mer frequency, TF over GST control) in the assay with FEV; 1.02 fold enrichment (6-mer frequency, TF over GST control) with ETV5; 1.27 fold enrichment (6-mer frequency, TF over GST control) with SPIC; 1.12 fold enrichment (6-mer frequency, TF over GST control) with ELF4; 1.26 fold enrichment (6-mer frequency, TF over GST control) in the assay with ELK4; 1.05 fold enrichment (6-mer frequency, TF over GST control) with ETV2. Also, the binding signal with ELF3 is 1.09 fold enrichment (6-mer frequency, TF over GST control); with ETV1, 1.14 fold enrichment (6-mer frequency, TF over GST control).
For the sequence CCGCGT, the binding signal is 1.13 fold enrichment (6-mer frequency, TF over GST control) with FEV; 1.12 fold enrichment (6-mer frequency, TF over GST control) with ETV5; 1.12 fold enrichment (6-mer frequency, TF over GST control) with SPIC; 1.18 fold enrichment (6-mer frequency, TF over GST control) with ELF4; 1.24 fold enrichment (6-mer frequency, TF over GST control) with ELK4; 1.4 fold enrichment (6-mer frequency, TF over GST control) with ETV2. The binding signal in the assay with ELF3 was 1.16 fold enrichment (6-mer frequency, TF over GST control); with ETV1 it was 1.13 fold enrichment (6-mer frequency, TF over GST control).
